# Columns and labels:
# Assay in all cases: PBM binding z-score (relative to random genomic background probes); higher = stronger binding; sequences stand for … in GC…GCGATTGACAGCGTAGAATGAAGG
# [1] = tested on: PPARg:RXRa DBDmut IVT, anti-RXR (DBD mutation: RXRa K156A/R161A, NR concentration 270 nM, RXRa partner concentration 90 nM)
# Outline: (§1)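 Custom Agilent 4×180K protein-binding microarrays carried double-stranded probes, each with a 34-nt variable region. These regions held direct-repeat seeds, single-nucleotide variants, half-site ablations and random human genomic background sequences. Ligand-free nuclear receptor dimers were incubated on the arrays for 1 h, antibodies against each partner (one per run) detected binding, and scanned fluorescence was regression-normalized. Binding z-scores take the random background probes as reference.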
# [2] = tested on: PPARg:RXRa IVT, anti-PPARg (NR concentration 270 nM, RXRa partner concentration 90 nM)
# Outline: as §1
# [3] = tested on: PPARg DBDmut:RXRa IVT, anti-PPARg (DBD mutation: PPARg1 K132A/R137A, NR concentration 270 nM, RXRa partner concentration 90 nM)
# Outline: as §1
# [4] = tested on: PPARg DBDmut IVT, anti-PPARg (DBD mutation: PPARg1 K132A/R137A, NR concentration 270 nM)
# Outline: as §1
# [5] = tested on: PPARg homodimer (NR concentration 180 nM)
# Outline: as §1
# [6] = tested on: PXR:RXRa (NR concentration 270 nM, RXRa partner concentration 90 nM)
# Outline: as §1
# [7] = tested on: PXR homodimer (NR concentration 270 nM)
# Outline: as §1
# [8] = tested on: RARa:RXR (NR concentration 270 nM, RXRa partner concentration 90 nM)
# Outline: as §1
# [9] = tested on: RARa homodimer (NR concentration 270 nM)
# Outline: as §1
# [10] = tested on: RARb:RXRa (NR concentration 270 nM, RXRa partner concentration 90 nM)
# Outline: as §1
Sequence,PBM binding z-score [1],PBM binding z-score [2],PBM binding z-score [3],PBM binding z-score [4],PBM binding z-score [5],PBM binding z-score [6],PBM binding z-score [7],PBM binding z-score [8],PBM binding z-score [9],PBM binding z-score [10]
CCTAGCAGGCCAACCTGGGTCACTCAAGGCTTGA,1.14,1.46,-0.885,-0.95,0.425,1.46,-0.576,1.44,0.141,1.96
TCTGCTAGGTCAACGATAGTCAGCTAATCTGCTA,4.19,4.2,0.616,0.703,0.481,1.31,-0.482,1.98,-0.872,3.99
GCGACTGGGGCAAAGCAGGTTAACATAAGGTTGG,4.62,3.42,-0.747,-0.874,0.353,0.721,-0.496,1.1,-0.822,1.05
CCTAGTTGGTCAAGGCCACACACGCTATAGGTAC,1.25,1.16,0.294,0.121,1,0.291,1.6,0.34,0.796,1.76
GCAGACAGGTGAAACGCAGGTAACTCGGGGTGGC,0.722,0.559,-0.371,-1.17,-0.333,0.0221,-0.587,0.361,-1.06,0.754
GCTAGTTGGTCAGTAAACGGTCACACACCGGTCG,0.107,0.661,0.0589,-0.0564,0.967,0.0338,0.06,0.591,0.301,1.76
CGAACTAGGTCATTCACAGGACAGTGAATAGTAA,8.25,8.21,1.5,0.729,1.48,1.77,0.314,2.2,0.779,3.72
ACTGTTAGTTGACTTAGGGCAACCGATACGACGC,0.0464,0.607,0.909,0.844,0.977,0.277,0.341,0.582,0.354,1.04
CCTACTCGGCCAAGGTCATTGATCAGTCAAAGCA,1.8,1.68,-0.0349,-0.365,2.76,3.75,2.34,3.59,1.82,3.52
ACTAGCAGGACAAGTTTGGGTCACTCAAACAAAG,0.129,0.867,0.113,-0.22,0.596,0.911,-0.116,1.47,-0.279,1.7
CAAACTAGGTCACCCGAAGGTCAAAGTCCGCATG,8.43,8.81,7.92,7.09,11.1,6.02,2.67,7.7,3.95,5.29
AGAACGAGGGCTCGCTGAGTTGATAGCAGAGTAG,-0.0756,-0.495,-1.3,-0.699,-0.792,-0.724,-0.639,-0.678,-1.21,-0.365
ATTTCTAGGTAAGACTCAGTTCAGTGAAGAACGC,4.54,2.6,1.64,1.76,1.66,1.39,1.8,0.607,2.29,0.674
GCGACTGGGGCATGAGCAGGTTACCATAACTTAA,3.82,3.4,-0.58,-0.475,0.287,0.134,-0.328,0.416,-0.578,0.781
CTCGAAAGGTCGTACTCAGGTGAGTATACCAAAC,1.03,1.95,0.751,1.1,2.32,3.69,0.0401,4.62,0.162,3.75
CCTTACGGGTCAAGGTTATAGGACGGGTGGTACG,1.92,3.64,0.411,-0.184,2.15,3.39,0.631,4.15,0.493,4.13
CGAACTAGGTCATCCAGGAAAGTGAATACATTGA,8.18,8.5,3.43,1.05,1.98,1.58,0.128,2.49,0.697,3.96
TCTATTAGTTGAAGGGCAACCGCCGAGTCCGTTT,2.32,0.783,0.465,1.32,1.11,0.779,0.698,0.905,1.14,1.74
GCTAGTTGGTCGGTAAAAGGTCACACACCGGTCG,0.248,3.4,0.279,0.356,3.46,4.78,1.24,5.17,1.42,4.08

Sequence,PBM binding z-score [1],PBM binding z-score [2],PBM binding z-score [3],PBM binding z-score [4],PBM binding z-score [5],PBM binding z-score [6],PBM binding z-score [7],PBM binding z-score [8],PBM binding z-score [9],PBM binding z-score [10]
GCGACTGGGGCATCAGCAGATTACCATAACTTAA,4,2.69,0.0111,-0.326,-0.0673,-0.385,-0.328,-0.267,0.336,0.39
CCTCGGAGGACAACAGGAGGTCAGACCTGCCAGA,0.294,0.546,-0.564,-0.997,1.43,2.11,0.241,2.19,0.183,2.89
AGAACGAGGTCAATGAGTTGATAGCACGGGTGGC,5.59,5.76,1.71,0.861,3.64,5.72,8.63,5.14,0.929,4.89
TCGAGTAGGTAAGGGGCATTCAGAATGGCGTCGA,1.59,0.472,-0.991,-1.03,0.148,-0.173,-0.537,-0.00481,-0.369,0.496
GCTTGCAGATCAAGGTTAAGAAAGACTAAGCTAA,0.163,0.227,-0.556,-0.251,-0.687,0.18,-0.42,0.588,-0.293,0.686
CGTCCAAGGTCAAACGTCAGTGAAGAGATGACGG,4.12,4.1,0.591,-0.466,2.61,4.43,0.834,5.04,0.465,5.22
TCATATAGGTAAACAGGTGAAAATCCGTAAGTTA,4.38,4.3,1.27,0.925,1.28,1.18,0.297,1.4,1.83,0.846
CAAACTAGGTCACAGAGGTCATAGTCCGTGCGTA,8.64,9.13,4.61,1.67,6.77,6.52,12.2,7.31,3.54,5.27
CCTTACGGGTCACTGACGGGTTATAGCATTTGGA,2.64,3.56,0.267,0.298,3.14,3.66,-0.038,4.82,0.976,4.04
CCAGACAGGTGAACGGTAACTCAGTCTGGTACGC,1.49,1.08,-0.573,-0.154,0.0136,-0.325,-0.355,-0.289,-0.204,0.99
CGAACTAGGTTATCCAGGACAGTGAATACATTGA,6.42,5.96,0.89,0.666,0.877,0.173,0.527,0.654,0.298,0.828
TCTTGTAGATCCATAGAGGTTAAGAAAGTGCGCT,1.15,0.128,1.1,0.975,0.227,2.66,0.0814,1.35,0.858,0.837
ATCACTAGGTAAAAGTTCAGTGAATCCCGAGGAT,3.38,4.52,1.04,1.36,1.02,2.08,1.55,1.9,1.02,2.49
AGGACGAGGGCACGCTGAGTTGATAGCAGAGTAG,2.52,2.08,-0.0685,-0.533,0.511,1.31,0.265,0.618,-0.58,2.68
CCTATTAGTTGACCATAAGGGCAACCGTAGCTCG,0.583,0.704,0.408,0.82,1.76,0.746,0.617,0.869,1.7,1.66
ACGAGCAGGCCAAGGGTCACTCAAGATTAGTCCG,0.294,2.7,-0.273,-0.61,1.76,3.15,-0.226,4.01,0.319,3.69
GCTATTAGCTGAAAGGGCAACCGAATGATTCTCG,0.31,0.298,-0.309,-0.672,0.621,0.34,-0.258,0.809,-0.61,1.76
CAAACTAGGTCAAGTGGTCAAAGTCCGCTTCCCG,8.23,8.54,2.88,1.21,2.1,2.11,0.168,3,0.47,4.38
GCTTACGGGTCAAATGTTATAGCATGAATAGAAT,4.4,4.44,1.56,1.2,2.47,3.34,-0.148,4.24,0.995,3.88
